Shown are actives, neighbours in structure and some others; about 1.9% of the full set was active somewhere.
EP2 modulator: EP2 receptor modulators, cAMP readout, primary screen, cell-based, HTRF cAMP, PGE2 stimulation; AID 940, 2007; 260,000 tested, 0.83% active; induction, % at 25 µM; Prostaglandin E2 receptor EP2 subtype (Homo sapiens), P43116; EP2-expressing cells, cAMP HTRF FRET, PGE2 co-stimulation;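 active = compounds whose cAMP rise, as percent of the full-agonist control response, exceeds 60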;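 note: rat C6 glioma line stably carrying human EP2 under a CMV promoter; the protocol text gives 20 µM as final concentration; 100% = response of wells given 1 µM PGE2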
Target sequence (P43116 whole entry, looked up): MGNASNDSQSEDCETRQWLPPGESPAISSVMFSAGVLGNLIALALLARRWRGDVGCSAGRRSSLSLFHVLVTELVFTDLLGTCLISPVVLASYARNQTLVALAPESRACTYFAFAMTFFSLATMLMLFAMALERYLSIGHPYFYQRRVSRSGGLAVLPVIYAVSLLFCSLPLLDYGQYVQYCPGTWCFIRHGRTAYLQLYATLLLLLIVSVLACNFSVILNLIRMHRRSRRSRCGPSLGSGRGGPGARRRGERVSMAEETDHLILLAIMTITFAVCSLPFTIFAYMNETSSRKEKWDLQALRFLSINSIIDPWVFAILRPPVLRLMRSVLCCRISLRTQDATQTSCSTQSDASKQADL
PGE2 EP2 inh: human EP2 receptor antagonists, primary screen, TR-FRET cAMP, C6 glioma cells; 260,000 tested, 0.52% active; AID 1422, 2008; Prostaglandin E2 receptor EP2 subtype (Homo sapiens), P43116; inhibition, % at 25 µM; C6 glioma cells expressing human EP2; cells stimulated with saturating PGE2;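 active = percent inhibition above 40 after rounding to a whole number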;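 note: rat C6 glioma host cells with rolipram phosphodiesterase inhibitor present; the protocol text gives 20 µM as final concentration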
S1P4 antag: S1P4 receptor antagonists, primary screen, cell-based; 220,000 tested, 0.26% active; inhibition, % at 4.98 µM; Sphingosine 1-phosphate receptor 4 (Homo sapiens), O95977; AID 1510, 2009; S1P4-expressing cells, antagonist mode, reporter read-out; in the data active = inhibition above about 29%;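 note: 0% = wells stimulated with agonist and 100% = vehicle wells without agonist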
S1P4 agonist: S1P4 receptor agonists, primary screen, cell-based | activation, % at 4.98 µM | AID 1509, 2009 | S1P4-expressing cell line, agonist reporter assay | 220,000 tested, 0.35% active; in the data active = activation above about 11%;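 note: 0% = DMSO vehicle and 100% = reference agonist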
Pf gamet viab: late stage P. falciparum gametocyte viability inhibitors, primary screen, ATP luminescence, HTS | P. falciparum stage V gametocytes, 24 h | inhibition, % at 10.9 µM | 150,000 tested, 0.065% active | AID 743093, 2013;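 active = inhibition above the mean plus 3 SD of compounds within the control limits, set per campaign, cut at about 38% in these data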;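 note: 0% = DMSO wells and 100% = medium only without gametocytes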
S1P3 antagonist: S1P3 receptor antagonists, primary screen, cell-based | 170,000 tested, 0.27% active | CHO S1P3 NFAT-BLA reporter, FRET fluorescence, antagonist mode | AID 485, 2006 | inhibition, % at 4.98 µM;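 active = inhibition above the plate cutoff, the mean inhibition of test wells on that plate plus 3 SD, cut at about 28% in these data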;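 note: cells challenged with S1P at its EC80 of 0.8 µM; blue over green emission ratio from cleaved BLA substrate after 4 h stimulation; 0% = S1P-stimulated wells and 100% = unstimulated DMSO-only wells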
* hit, by the source's call; x = no result given.

SMILES | EP2 modulator | PGE2 EP2 inh | S1P4 antag | S1P4 agonist | Pf gamet viab | S1P3 antagonist
COc1ccc(CNc2c(-c3ccco3)nc3cnccn23)cc1 | -45 | x | x | x | x | x
CCCn1c(=S)[nH]c2cc(C(=O)N3CCc4ccccc4C3)ccc2c1=O | -15 | 5 | -3 | 0 | 47* | -14
CCOc1ccc(S(=O)(=O)N2CN3CCN(C3)C2)cc1 | x | x | x | x | -35 | x
CCC(C)(C)n1nnnc1C(C(C)C)N(Cc1ccccc1)Cc1cc2cc(C)ccc2[nH]c1=O (stereo not drawn) | 80* | 14 | x | x | x | x
N#CSc1cnc(N)s1 | -120 | 111* | x | x | x | x
O=C(Nc1ccc2snnc2c1)NC1CC1 | -36 | 9 | x | x | x | x
CCN(CC)C(=O)c1sc2[nH]c(=S)n(-c3ccccc3)c(=O)c2c1C | 61* | 10 | -2 | -2 | -10 | x
CCc1nnc(NC(=O)CSc2nc3c(c(=O)n(C)c(=O)n3C)n2C(C)C)s1 | -9 | 13 | x | x | x | x
CC(C)(C)N(Cc1ccccc1)C(=O)c1ccc(Cl)cc1[N+](=O)[O-] | 63* | 1 | -8 | 2 | 14 | 2
CCOc1ccccc1NC(=O)c1nc(-c2ccccc2)oc1C | 63* | 6 | -2 | -2 | -14 | 2
CC(Nc1ccc(Br)cn1)c1cc(Cl)ccc1O (stereo not drawn) | -17 | x | 8 | 3 | -29 | 67*
N=C(N)SCc1ccccc1Cl | 0 | 7 | 1 | -1 | 12 | -3
O=C1CCCN1c1ccc(S(=O)(=O)NC2(c3ccc(Cl)cc3)CCC2)cc1 | -38 | 8 | x | x | x | x
Cc1ccccc1OC1C(=O)N(C2CCCC2)C1c1ccc2c(c1)OCO2 (stereo not drawn) | 61* | 9 | x | x | x | x
O=C(c1ccco1)N1CCN(c2c(-c3ccccc3)c3cc(Cl)ccc3[nH]c2=O)CC1 | 47 | 9 | -24 | 0 | x | -5
COc1cccc2[nH]c3c(N4CCc5ccccc5C4)ncnc3c12 | -12 | 11 | -6 | 2 | x | 11
Cc1cn(C(=O)c2ccccc2)c(=S)n1-c1ccc(Br)cc1 | 65* | 5 | -4 | 0 | -24 | x
Cc1ccc(C)c2[nH]c(=O)c(CN(C(=S)NCc3ccccc3)C3CCCCC3)cc12 | 64* | 23 | x | x | x | x
Cn1c(=O)c2c(nc(N/N=C/c3ccccc3C(=O)O)n2C)n(C)c1=O | 17 | 44* | x | x | x | x
COC(=O)[C@@H](NC(=O)CCc1nnc(-c2ccsc2)o1)C(C)C | 9 | 10 | -18 | 0 | 6 | -8
O=C(Nc1ccccc1Oc1ccccc1)C1CCCC1 | 61* | 7 | 0 | 1 | -22 | -3
COc1ccccc1NC(=O)C1=C(C)NC2=C(C(=O)CCC2)C1c1cccc(Cl)c1 (stereo not drawn) | 13 | 9 | x | x | x | x
COc1ccc(N=c2oc3ccccc3cc2C(=O)NCc2ccco2)cc1 | 78* | 11 | x | x | x | x
N#Cc1cn(CCOc2ccc(F)cc2)c2ccccc12 | 24 | 16 | -17 | -2 | x | x
Cc1cc(Nc2ccc(N=Nc3ccc(O)c4ncccc34)cc2)nc(C)n1 | 17 | 45* | x | x | x | x
CCNc1nc(NCC)nc(SCCOC(=O)c2ccccc2)n1 | 63* | 6 | -6 | -1 | x | x
COCCNC(=O)Cn1cc(/C=C2\C(=O)NC(=S)N(c3ccc(C)cc3)C2=O)c2ccccc21 | -94 | 19 | x | x | x | x
CN(C)C(CNS(=O)(=O)c1ccc(N2CCCC2=O)cc1)c1ccc(F)cc1 (stereo not drawn) | -34 | 5 | x | x | x | x
O=C(Cn1nnc(-c2ccc(N3CCOCC3)cc2)n1)c1ccc2c(c1)OCCO2 | -45 | 8 | x | x | x | x
